Reference: PubChem BioAssay AID485314 (National Center for Advancing Translational Sciences (NCATS), 2010)
Screen size: about 340,000 compounds; about 4,500 (1.3%) were called active. Another 5% or so got no clear call; they are omitted. Calls come from the whole dose curve; as a rule, active = well fitted inhibition curve with a large enough effect; inconclusive = small, poorly fitted or top-dose-only effect, or another doubt; inactive = no such curve, though single readings can be large or run the other way. What follows is part of a selection rich in actives, with near analogues and random picks from the rest. Where a call stands in place of a potency, no number is given.

Molecular target: DNA polymerase beta (Homo sapiens) (UniProt P06746)
Assay: qHTS Assay for Inhibitors of DNA Polymerase Beta
Settings: Pol beta primer extension/strand displacement, fluorescence kinetic; series mostly up to 114 µM
Method in brief: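 10 nM enzyme + cpd, 15 min RT; start with substrate 50 nM final; read 0 min and after 10 min RT. Corrected, normalized data; 4-parameter Hill curve fit.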
Potency is the fitted concentration of half-maximal effect.

SMILES	Potency
Cc1ccc(-c2ccc(CCC(=O)O)n2-c2ccc(C(N)=O)cc2)cc1	inactive
O=C(CSc1ccc(-c2ccco2)nn1)NCc1ccc2c(c1)OCO2	15.8 µM (active)
O=C(Nc1ccc2nc(SCCOc3ccccc3)sc2c1)c1ccco1	inactive
O=C(N/N=C/c1ccco1)c1csc2c1CCCC2	inactive
CC(C)c1ccc(NC(=O)Cn2ncc3ccccc32)cc1	inactive
COc1ccc2[nH]c(C(=O)N/N=C/c3cc(OC)c(OC)c(OC)c3)cc2c1	8.91 µM (active)
COc1ccc(NC(=O)CSC2=Nc3ccccc3C3=NC(CC(=O)NCc4ccccc4OC)C(=O)N23)cc1Cl (stereo not given)	inactive
COc1ccc(NC(=O)c2sc3nc[nH]c(=O)c3c2C)cc1	inactive
CCn1c(SCC(=O)NCc2ccco2)nnc1-c1ccc(N)cc1	inactive
CCC(C)NC(=O)C1c2ccccc2Oc2ccccc21 (stereo not given)	inactive
COc1ccc(NC(=O)COCc2cc(-c3ccco3)on2)cc1	inactive
CCOC(=O)c1sc2nc(CSCC(=O)OCc3ccc(C(=O)OC)o3)[nH]c(=O)c2c1C	inactive
Cn1ccc(=Nc2ccc(NC(=O)c3ccc(N=c4ccn(C)c5ccc([N+](=O)[O-])cc45)cc3)cc2)cc1	0.355 µM (active)
O=C(Cc1ccc(F)cc1)N/N=C/c1ccc2c(c1)OCO2	inactive
O=C(CC(c1cccs1)N1Cc2ccccc2C1=O)Nc1ccc(F)c(F)c1 (stereo not given)	inactive
CN(Cc1ccccc1)S(=O)(=O)c1ccc(F)c(C(=O)Nc2cccc(Cl)c2Cl)c1	inactive
O=[N+]([O-])c1cc(-c2nc(-c3ccccc3)no2)ccc1NCc1ccco1	inactive
COC(=O)c1ccccc1NC(=O)C1CCN(S(=O)(=O)c2cc(OC)ccc2OC)CC1	inactive
CCC(=O)Nc1cccc(C(=O)OCc2cc(=O)n3nc(CC)sc3n2)c1	inactive
COc1ccc(CNC(=O)c2cc3c(-c4ccccc4F)nn(C)c3s2)c(OC)c1	inactive
CC(=O)c1ccc(NC(=O)CCc2nc(-c3ccc(C)cc3)no2)cc1	inactive
COc1ccc(Cc2nnc(NC(=O)Cc3cccs3)s2)cc1	2 µM (active)

SMILES	Potency
O=C(/C=C/c1ccccc1)N1CCN(Cc2cc(=O)n3nc(-c4ccccc4F)sc3n2)CC1	inactive
CC(C)(C)c1ccc(C(=O)Nc2ccc3c(c2)CCCN3C(=O)c2cccs2)cc1	inactive
Cc1ccccc1Nc1nn2c(=O)c3ccc(C(=O)NCCc4ccc(Cl)cc4)cc3nc2s1	inactive
CCCS(=O)(=O)N1CCC(n2c(C(F)(F)F)nc3cccnc32)CC1	inactive
O=C(NCc1ccco1)c1nc2ncccn2n1	inactive
CCCS(=O)(=O)Nc1cccc(-c2cn3ccsc3n2)c1	inactive
Cc1ccc(C)c(N2CCN(C(c3ccccc3)c3nnc(-c4ccccc4)o3)CC2)c1 (stereo not given)	inactive
Cc1c(Cl)cnc(NC(=O)COC(=O)c2ccc(S(=O)(=O)NCc3ccco3)cc2)c1Cl	31.6 µM (active)
COc1ccc(-n2c(C)nc3c(cnn3-c3ccc(F)cc3)c2=O)cc1	inactive
O=C(CC1N=C2c3ccccc3N=C(SCc3ccc(F)cc3)N2C1=O)NCc1cccs1 (stereo not given)	inactive
Cc1ccn2c(Nc3ccc4c(c3)OCCO4)c(-c3ccc(C)s3)nc2c1	inactive
O=C(O)CCC(=O)N(Cc1cccs1)Cc1cccs1	44.7 µM (active)
COc1ccc(OCC(=O)Nc2nnc(-c3ccco3)s2)cc1	17.8 µM (active)
O=C(CCc1ccccc1)NCCc1cccs1	inactive
Cc1cccc(NC(=O)CSc2ncc(-c3ccccc3)[nH]2)c1C	inactive
CC(=O)c1ccc(S(=O)(=O)N2CCN(C(=O)/C=C/c3ccc4ccccc4n3)CC2)cc1	11.2 µM (active)
Cc1ccc(CCNC(=O)c2nnc(Cc3cccc(F)c3)o2)cc1	inactive
COc1ccc(Cl)cc1N(C)C(=O)c1cc2c(=O)oc3ccc(C)cc3c2s1	inactive
CCS(=O)(=O)c1cc([N+](=O)[O-])c(Sc2ccccc2N)s1	inactive
COc1ccc(C2=NC(c3ccncc3)=Nc3ccc(Br)cc3N2)cc1	inactive
CC(=O)c1ccc(S(=O)(=O)N2CCC3(CC2)OCCO3)cc1	inactive
Cc1ccc(NC(=O)c2nc(S(=O)(=O)Cc3cccc(C)c3)ncc2Cl)cc1	inactive

SMILES	Potency
Cc1ccc(NC(=O)CCCn2c(=O)c3cccn3c3ccccc32)cc1Cl	inactive
COc1cccc(CNS(=O)(=O)c2ccc3c(c2)CC(C)N3C(C)=O)c1 (stereo not given)	inactive
CCN(Cc1ccccc1)S(=O)(=O)c1ccc2c(c1)CCCN2C(C)=O	inactive
COCCCn1c(Cc2csc(Nc3cccc(Cl)c3)n2)nnc1SCC(=O)OC1CCCCC1	44.7 µM (active)
Cc1ccc(Cn2c(CNC(=O)Cc3cccc(C)c3)nc3cccnc32)cc1	inactive
O=C1N/C(=C/c2cccn2-c2ccccc2)C(=O)N1c1cccc(Cl)c1	inactive
O=C1Cc2cc(S(=O)(=O)Nc3ccc(OC(F)(F)F)cc3)cc3c2N1CCC3	inactive
CCCCCOc1ccc(/C=C/C(=O)NCCc2nc3ccccc3[nH]2)cc1OC	15.8 µM (active)
Oc1cccc(/C=N/Nc2ccc(Cl)nn2)c1O	39.8 µM (active)
C=CCOc1ccc(/C=C2\SC(=S)N(CCC(=O)O)C2=O)cc1	inactive
COc1ccccc1NC(=O)C1=C(C)Nc2nc(SCC(=O)c3ccc(C)cc3)nn2C1c1ccccc1C (stereo not given)	inactive
Cc1ccc(C2c3[nH]c4ccccc4c3CCN2C(=O)c2cccc(C)c2)cc1 (stereo not given)	inactive
CC(C)c1ccc(C(=O)OC2CCOC2=O)cc1 (stereo not given)	20 µM (active)
COc1ccc(-c2noc(CSc3nnc(-c4ccccc4)n3-c3ccc(F)cc3)n2)c(OC)c1	inactive
COc1ccc(NC(=O)CCCN2C(=O)CCn3nc(-c4cn(C)c5ccccc45)cc32)cc1OC	inactive
Cc1cccc(N2CCN(S(=O)(=O)c3ccc(-c4cc(C)no4)s3)CC2C)c1 (stereo not given)	inactive
O=C(Nc1ccccc1)/C(=C\c1ccco1)NC(=O)c1ccco1	inactive
CCOc1ccc(-n2c(O)c(/C=N/Nc3nc(C)cc(C)n3)c3ccccc3c2=O)cc1	inactive
COc1cccc(NC(=O)CSc2cc(=O)n(C)c3ccc(Cl)cc23)c1	inactive
O=C(CSc1nc2ccc(Nc3nc(N4CCOCC4)nc(N4CCOCC4)n3)cc2s1)NCc1ccco1	inactive
CCC1=C/C(=C\c2ccc3c(c2)OCO3)C(=O)S1	14.1 µM (active)
